# Results as given in the supplement of paper PMC8728848.
# This excerpt belongs to a sample that is enriched for the strongest signals.
# B1: rMpL (Macrolepiota procera) (protein)
# chain: MSTQVSSGRTYKITNVIAGTVIDLSGEDNKSIIGYPYHSGKNQQWTFNWTGKAWTLRSASSGSYLGIEGTPAGGTRLVAVNDPFEWHIWRDEANENAFRIFVPFTNYNLDLSGYGDTTPGTPVQLWWTWEGLHQTWTIDRP
# Assays:
# Test in all cases: glycan array binding signal (z-score within array); higher = stronger binding
# Conditions in all cases: glycan notation: IUPAC condensed, linker removed
# [1] = molecular target: Gal(b1-4)GlcNAc(b1-3)Gal(b1-4)GlcNAc(b1-3)Gal(b1-4)GlcNAc(b1-3)Gal(b1-4)GlcNAc(b1-2)[Gal(b1-4)GlcNAc(b1-3)Gal(b1-4)GlcNAc(b1-3)Gal(b1-4)GlcNAc(b1-3)Gal(b1-4)GlcNAc(b1-6)]Man(a1-6)[Gal(b1-4)GlcNAc(b1-3)Gal(b1-4)GlcNAc(b1-3)Gal(b1-4)GlcNAc(b1-3)Gal(b1-4)GlcNAc(b1-2)Man(a1-3)]Man(b1-4)GlcNAc(b1-4)[Fuc(a1-6)]GlcNAc
# How it was run: (§1)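 The Consortium for Functional Glycomics database supplied 3228 glycan arrays, of which those lacking an available protein sequence were dropped. The binding signal, a within-array Z-score, was averaged across arrays of the same protein sequence and across linkers. Negative scores can be read as non-binding.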
# [2] = molecular target: Gal(b1-4)GlcNAc(b1-3)Gal(b1-4)GlcNAc(b1-3)Gal(b1-4)GlcNAc(b1-3)Gal(b1-4)GlcNAc(b1-3)Gal(b1-4)GlcNAc(b1-2)[Gal(b1-4)GlcNAc(b1-3)Gal(b1-4)GlcNAc(b1-3)Gal(b1-4)GlcNAc(b1-3)Gal(b1-4)GlcNAc(b1-3)Gal(b1-4)GlcNAc(b1-6)]Man(a1-6)[Gal(b1-4)GlcNAc(b1-3)Gal(b1-4)GlcNAc(b1-3)Gal(b1-4)GlcNAc(b1-3)Gal(b1-4)GlcNAc(b1-3)Gal(b1-4)GlcNAc(b1-2)Man(a1-3)]Man(b1-4)GlcNAc(b1-4)[Fuc(a1-6)]GlcNAc
# How it was run: as §1
# [3] = molecular target: Gal3S(b1-3)[Fuc(a1-4)]GlcNAc
# How it was run: as §1
# Gal3S(b1-4)Glc = molecular target: Gal3S(b1-4)Glc
# How it was run: as §1
# [4] = molecular target: Gal3S(b1-4)[Fuc(a1-3)]GlcNAc6S
# How it was run: as §1
# Gal6S(b1-4)Glc = molecular target: Gal6S(b1-4)Glc
# How it was run: as §1
# GalNAc(a1-3)GalNAc = molecular target: GalNAc(a1-3)GalNAc
# How it was run: as §1
# Glc(a1-4)Glc = molecular target: Glc(a1-4)Glc
# How it was run: as §1
# [5] = molecular target: GlcNAc(b1-2)Man(a1-3)[GlcNAc(b1-2)Man(a1-6)]Man(b1-4)GlcNAc(b1-4)GlcNAc
# How it was run: as §1
# [6] = molecular target: GlcNAc(b1-3)Gal(b1-3)GalNAc
# How it was run: as §1
# [7] = molecular target: GlcNAc(b1-3)Gal(b1-4)GlcNAc(b1-3)Gal(b1-4)GlcNAc(b1-3)Gal(b1-4)GlcNAc(b1-3)Gal(b1-4)GlcNAc(b1-2)Man(a1-3)[GlcNAc(b1-3)Gal(b1-4)GlcNAc(b1-3)Gal(b1-4)GlcNAc(b1-3)Gal(b1-4)GlcNAc(b1-3)Gal(b1-4)GlcNAc(b1-2)Man(a1-6)]Man(b1-4)GlcNAc(b1-4)[Fuc(a1-6)]GlcNAc
# How it was run: as §1
# [8] = molecular target: GlcNAc(b1-4)GlcNAc(b1-4)GlcNAc
# How it was run: as §1
# [9] = molecular target: Man(a1-2)Man(a1-3)[Man(a1-6)]Man(a1-6)[Man(a1-2)Man(a1-3)]Man(b1-4)GlcNAc(b1-4)GlcNAc
# How it was run: as §1
# [10] = molecular target: Man(a1-3)[Man(a1-6)]Man(a1-6)[Man(a1-3)]Man
# How it was run: as §1
# [11] = molecular target: Neu5Ac(a2-3)Gal(b1-4)GlcNAc(b1-3)Gal(b1-4)GlcNAc(b1-6)[Gal(b1-3)]GalNAc
# How it was run: as §1
# [12] = molecular target: Neu5Ac(a2-3)Gal(b1-4)[Fuc(a1-3)]GlcNAc
# How it was run: as §1
# [13] = molecular target: Neu5Ac(a2-3)Gal(b1-4)[Fuc(a1-3)]GlcNAc(b1-6)[Neu5Ac(a2-3)Gal(b1-3)]GalNAc
# How it was run: as §1
# [14] = molecular target: Neu5Ac(a2-6)Gal(b1-4)GlcNAc
# How it was run: as §1
# [15] = molecular target: Neu5Ac(a2-6)Gal(b1-4)GlcNAc(b1-2)Man(a1-3)[Neu5Ac(a2-6)Gal(b1-4)GlcNAc(b1-2)Man(a1-6)]Man(b1-4)GlcNAc(b1-4)[Fuc(a1-6)]GlcNAc
# How it was run: as §1
# [16] = molecular target: Neu5Ac(a2-6)Gal(b1-4)GlcNAc(b1-2)Man(a1-6)[Gal(b1-4)GlcNAc(b1-2)Man(a1-3)]Man(b1-4)GlcNAc(b1-4)GlcNAc
# How it was run: as §1
# [17] = molecular target: Neu5Ac(a2-6)Gal(b1-4)GlcNAc(b1-3)Gal(b1-4)GlcNAc
# How it was run: as §1
# [18] = molecular target: Neu5Ac(a2-6)GalNAc(b1-4)GlcNAc
# How it was run: as §1
# [19] = molecular target: Neu5Ac(a2-6)GlcNAc(b1-4)GlcNAc
# How it was run: as §1
# [20] = molecular target: Neu5Ac(a2-8)Neu5Ac(a2-8)Neu5Ac(a2-3)[GalNAc(b1-4)]Gal(b1-4)Glc
# How it was run: as §1
# [21] = molecular target: Neu5Ac(b2-6)Gal(b1-4)GlcNAc
# How it was run: as §1
# [22] = molecular target: Neu5Ac9Ac(a2-3)Gal(b1-3)GlcNAc
# How it was run: as §1
# [23] = molecular target: Neu5Ac9Ac(a2-3)Gal(b1-4)GlcNAc
# How it was run: as §1
# [24] = molecular target: Neu5Gc(a2-3)Gal(b1-3)[Fuc(a1-4)]GlcNAc
# How it was run: as §1
# Neu5Gc(a2-6)GalNAc = molecular target: Neu5Gc(a2-6)GalNAc
# How it was run: as §1
binder,measurement,setting,value
B1,glycan array binding signal (z-score),[1],4.7
same,glycan array binding signal (z-score),[2],4.6
same,glycan array binding signal (z-score),[3],-0.271
same,glycan array binding signal (z-score),Gal3S(b1-4)Glc,-0.325
same,glycan array binding signal (z-score),[4],-0.333
same,glycan array binding signal (z-score),Gal6S(b1-4)Glc,-0.233
same,glycan array binding signal (z-score),GalNAc(a1-3)GalNAc,-0.265
same,glycan array binding signal (z-score),Glc(a1-4)Glc,-0.289
same,glycan array binding signal (z-score),[5],-0.322
same,glycan array binding signal (z-score),[6],-0.302
same,glycan array binding signal (z-score),[7],-0.17
same,glycan array binding signal (z-score),[8],-0.382
same,glycan array binding signal (z-score),[9],-0.35
same,glycan array binding signal (z-score),[10],-0.268
same,glycan array binding signal (z-score),[11],-0.198
same,glycan array binding signal (z-score),[12],-0.32
same,glycan array binding signal (z-score),[13],-0.185
same,glycan array binding signal (z-score),[14],-0.358
same,glycan array binding signal (z-score),[15],-0.168
same,glycan array binding signal (z-score),[16],0.028
same,glycan array binding signal (z-score),[17],-0.363
same,glycan array binding signal (z-score),[18],-0.425
same,glycan array binding signal (z-score),[19],-0.364
same,glycan array binding signal (z-score),[20],-0.174
same,glycan array binding signal (z-score),[21],-0.33
same,glycan array binding signal (z-score),[22],-0.374
same,glycan array binding signal (z-score),[23],0.277
same,glycan array binding signal (z-score),[24],-0.335
same,glycan array binding signal (z-score),Neu5Gc(a2-6)GalNAc,-0.358
